Screens (PubChem BioAssay)
Pf apPOL inh: Pf-apPOL inhibitors, biochemical, fluorescence. Plasmodium falciparum apicoplast DNA polymerase (apPOL). Recombinant Pf-apPOL, molecular beacon fluorescence, 1.5 h. inhibition, % at 10 µM. hit rate 0.25% among 210,000
mHTT CaM bind: mutant huntingtin-calmodulin interaction inhibitors – biochemical, AlphaScreen, primary screen; AlphaScreen His-mHTT/GST-CaM binding, luminescence; hit rate 3.6% among 190,000; AID 1671202, 2021; inhibition, % at 15 µM; P42858;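 also: 0% = both proteins with DMSO and 100% = one protein alone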
* hit, by the source's call; i = inactive; nt = not tested or not shown. Only some compounds are listed: those with a hit (about 3.5% of all), similar ones and a draw of the others. Rule as the data show it: active = inhibition above about 50%; inactive = the rest.

SMILES | Pf apPOL inh | mHTT CaM bind
CNc1cc(-n2nc(C)cc2-c2ccccc2)ncn1 | 7 | 3
Cc1nc(C)c(-c2nnc(NC(=O)CCOc3ccccc3)o2)s1 | -3 | 64*
CSc1c(C(=O)Nc2ccc(C)cc2)ccc2c1C(=O)c1ccccc1C2=O | -4 | 3
CC(C)CSC1=NSC2=NC(=O)/C(=C\c3ccc([N+](=O)[O-])o3)C(=N)N12 | -3 | 79*
O=C(c1ccc(Oc2ccccc2)cc1)N1CC(c2nc3ccccc3[nH]2)C1 | -28 | 100*
COc1cc2c(cc1OC)C(C(=O)NCC1CCCO1)C(c1ccc(SC)cc1)N(C)C2=O (stereo not given) | 0 | 14
COc1cccc(-n2ccnc2N2CCN(C(=O)c3ccc(F)c(F)c3)CC2)c1 | 18 | 54*
COc1ccc(C2=N/C(=C\c3ccc(Br)cc3)C(=O)O2)cc1OC | 2 | 2
CN(C)CCNC(=O)NCC12CC3CC(C1)CC(c1ccccc1)(C3)C2 | 2 | 79*
CN1CCC2(CC1)Oc1ccc(Cl)cc1C1CC(c3ccc(Cl)cc3)=NN12 (stereo not given) | nt | 24
O=C(Nc1ccc([N+](=O)[O-])cc1)c1c(F)cccc1F | 9 | 3
CCN1c2cc(C)ccc2-n2cccc2C12CCN(C(=O)Nc1ccc(F)cc1F)CC2 | -6 | 52*
Cc1nnsc1C(=O)N1CCN(c2ccc(F)cc2)CC1 | 3 | nt
CCC1=NN(C(=O)c2cccc(Cl)c2)C(O)(C(F)(F)F)C1 (stereo not given) | 4 | -4
COc1ccc(C)cc1NC(=O)c1c(-c2ccccc2Cl)noc1C | 1 | 8
Cc1cccc(C)c1NC1=NC(=S)N(c2cccc(O)c2)C12CCC(C(C)(C)C)CC2 (stereo not given) | -117 | 56*
Cc1ccc(-n2nc(C)c3c2OC(N)=C(C#N)C3c2c(F)cccc2Cl)cc1 (stereo not given) | 0 | 10
COc1cccc(CC(=O)Nc2ccc3c(c2)CN(C(C)C)C(=O)C(C)O3)c1 (stereo not given) | 3 | 7
CCOc1ccc(-n2nnnc2CNC(=O)NCc2cccs2)cc1 | -3 | 0
CCOC(=O)COc1ccc2c(=O)c(-c3ccc(Br)cc3)c(C)oc2c1 | -7 | 4
CCCCCC(=O)N1C[C@H](n2cc(COC(=O)c3ccccc3)nn2)[C@@H](O)C[C@@H]1c1ccc(OC)cc1 | 0 | 3
N#CC1(C#N)C(c2ccccc2Cl)C1(C#N)C#N | -8 | nt
CCN(CC)c1ccc(/C=C2/C(=O)ON=C2C)cc1 | 0 | 50*
CCn1c(N2CCC(C(=O)Nc3ccc(F)cc3)CC2)cc(=O)n(C)c1=O | -6 | 28
CCCCNC(=O)c1cnn2c(C)c(Cc3cc(C)ccc3C)c(C)nc12 | 0 | 11
SMILES | Pf apPOL inh | mHTT CaM bind
COc1cccc(C2=NC(C)(C)NC(c3cc(Cl)ccc3O)C2)c1 (stereo not given) | -4 | 100*
NC(=S)NN=C1c2ccccc2-c2ccccc21 | nt | 55*
CC(C)(C)c1nnc(NC(=O)C2CC(=O)N(CCc3c[nH]c4ccc(Cl)cc34)C2)s1 (stereo not given) | 0 | 55*
CSc1nc(N)nc(SCc2ccc(Cl)c(Cl)c2)c1C#N | 0 | 74*
O=C(Cc1nc(-c2cccnc2)n[nH]1)Nc1ccc(F)cc1 | -1 | -3
CCOc1ccc(-c2[nH]nc3c2C(c2ccccc2F)C(C#N)=C(N)O3)c(OCC)c1 (stereo not given) | 1 | 51*
COc1cc(C(c2cc3c(cc2O)OCO3)N2CCOCC2)cc(OC)c1OC (stereo not given) | nt | 26
Cc1cccc(-c2noc(C3CCCN3C(=O)Cc3cccc(Cl)c3)n2)c1 (stereo not given) | -6 | 79*
O=C(/C=C/c1ccco1)c1cccs1 | 11 | 79*
COc1ccc(C=Nc2ccc3c(c2)nc(C)n3C)cc1 | 69* | 6
O=C(CN(Cc1ccccc1)S(=O)(=O)c1cc(Cl)ccc1Cl)NCc1ccncc1 | -6 | 20
O=[N+]([O-])c1ccc(-c2ccc(N=Cc3ccccc3)cc2)cc1 | 19 | -4
Cc1c(C(=O)N2CCC(c3nnc(C(C)C)o3)CC2)cnn1-c1ccccc1 | 0 | -1
c1ccc2sc3c(-c4ccncc4)sc4ccccc4[nH]c-3nc2c1 | -21 | 12
O=Cc1cc(Cc2ccccc2)cc([N+](=O)[O-])c1O | -1 | 100*
Cc1cccc(NC(=O)C(Cc2ccccc2)NS(=O)(=O)c2cccs2)n1 (stereo not given) | -10 | 5
COCCn1cc2c3c(cccc31)CN(C(=O)c1ccc(F)c(Cl)c1)CC2 | -5 | 29
COc1cccc(C2C=C(c3cccc(Br)c3)Nc3nnnn32)c1OC (stereo not given) | -5 | 65*
O=C(Nc1cccc2c1C(=O)c1ccccc1C2=O)c1ccc(Cl)s1 | 1 | 0
COc1ccccc1NC(=O)c1cc(S(=O)(=O)NCCc2ccc(Cl)cc2)ccc1F | -4 | -2
O=C(Nc1c2c(nn1-c1ccc(Cl)cc1)CSC2)C1CCCC1 | 3 | 2
COc1ccc2c(c1)c(=O)oc1cc3occ(-c4ccc(Cl)cc4)c3cc12 | 1 | 5
O=C(Nc1cccc(Cl)c1)N1CCC2(CC1)Nc1ccccc1-n1cccc12 | -1 | 24
Cc1ccc(C(=O)N2CCCC(c3cc(-c4ccccc4)n[nH]3)C2)cn1 (stereo not given) | -6 | 2
CCN(CC)c1ccc(C2Nc3ccc4ncccc4c3C3=C2C(=O)CC(C)(C)C3)cc1 (stereo not given) | 0 | 62*
SMILES | Pf apPOL inh | mHTT CaM bind
O=S1(=O)[C@H]2C[C@H]3O[C@]2(CN1Cc1ccc(C(F)(F)F)cc1)[C@@H]1O[C@@H]13 | -6 | 5
Cc1ccc(C)c(Cc2c(C)nc3c(C(=O)NC4CC4)cnn3c2C)c1 | -6 | 53*
Cc1ccc(-c2ccc(CN3C(C(C)C)C(=O)N(Cc4cn(CC5CCCCC5)nn4)CCS3(=O)=O)cc2)cc1 (stereo not given) | 3 | 17
O=C1C2C(c3cccc(/C=C/c4ccccc4)c3)CC=CC2C(c2ccc(C(F)(F)F)cc2)N1Cc1ccccc1 (stereo not given) | -4 | -3
Cc1ccc(-c2nc3ncccc3o2)cc1NC(=O)COc1ccc(Cl)cc1 | 91* | 1
COc1ccc(-c2cc3nc4c(c(=O)n3[nH]2)CN(C(=O)Cc2cccc(C)c2)CC4)cc1 | 4 | 37
O=C(O)Cn1c2ccccc2c2nn3c(nc4ccccc43)nc21 | -3 | 7
CCOc1cc(N2CCOCC2)c(OCC)cc1N | -6 | 53*
Cc1ccc2oc(C(=O)N3CCN(C(=O)c4ccco4)CC3)cc2n1 | -8 | -25
Nc1nc2ccccc2n1CCOc1ccc(Cl)cc1 | -2 | 43
